In the supplement of paper PMC10127200:
Counter-ions that a name gives are not always drawn.

Test system: HEPG2
Assay: Euclidean distance of Cell Painting phenotypic profile (signed KS, 77 features) to DMSO centroid (dimensionless distance); 5 or 10 uM (library dependent); higher = stronger phenotypic change vs DMSO (phenoactivity)
Settings: 48 h
Procedure, shortened: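 Harmony extracted 77 features from 20X confocal images (9 fields/well) of stained cells, scoring each as a signed Kolmogorov-Smirnov statistic against same-plate vehicle wells. The cells, five cancer lines and a healthy fibroblast line, had received library compounds for 48 h at 10 or 5 uM depending on library, with 0.1% DMSO final. Phenoactivity is the Euclidean distance from each plate-position-corrected, correlation-weighted, top-dose replicate-averaged profile to the median vehicle profile.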

Row | SMILES | Euclidean distance
1 | CCCC(=O)OCOC(=O)C1=C(C)NC(C)=C(C(=O)OC)C1c1cccc(Cl)c1Cl (stereo not given) [Clevidipine Butyrate] | 2.16
2 | COc1ccc(CNCc2cccc3ccccc23)cc1 | 0.933
3 | CC[C@H](c1ccc(O)cc1)[C@@H](CC)c1ccc(O)cc1 [Hexestrol] | 0.662
4 | CN[C@@H](C)C(=O)N[C@H](C(=O)N1CCC[C@H]1C(=O)Nc1snnc1-c1ccccc1)C1CCCCC1 | 0.88
5 | O=C(O[C@@H]1C[C@@H]2C[C@H]3C[C@H](C1)N2CC3=O)c1c[nH]c2ccccc12 [Dolasetron Mesylate] | 0.558
6 | CCC(C)n1ncn(-c2ccc(N3CCN(c4ccc(OCC5COC(Cn6cncn6)(c6ccc(Cl)cc6Cl)O5)cc4)CC3)cc2)c1=O (stereo not given) [Itraconazole] | 1.02
7 | Cc1ccc(NC(=O)c2ccc(CN3CCN(C)CC3)cc2)cc1Nc1nc(-c2cccnc2)cs1 [Masitinib (AB1010)] | 2.4
8 | Cn1cnc2c1c(=O)[nH]c(=O)n2C [Theobromine] | 1.77
9 | NC(=O)c1cn(Cc2c(F)cccc2F)nn1 [Rufinamide] | 0.473
10 | CN(C)C(=O)COC(=O)Cc1ccc(OC(=O)c2ccc(NC(=N)N)cc2)cc1 [Camostat Mesilate] | 0.823
11 | COc1ccc2cc3[n+](cc2c1OC)CCc1cc2c(cc1-3)OCO2 [Berberine Sulfate] | 1.68
12 | Cc1cnc(Nc2ccc(OCCN3CCCC3)cc2)nc1Nc1cccc(S(=O)(=O)NC(C)(C)C)c1 | 2.96
13 | COc1cc2nccc(Oc3ccc(NC(=O)NC4CC4)c(Cl)c3)c2cc1C(N)=O [Lenvatinib (E7080)] | 1.02
14 | CC(=O)N1C[C@H](O)C[C@H]1C(=O)O [Oxaceprol] | 0.812
15 | Cc1nc(C#Cc2ccnc(Cl)c2)c(C)n1-c1ccc(OC(F)(F)F)cc1 | 0.904
16 | CO/N=C(\C(=O)N[C@@H]1C(=O)N2C(C(=O)O)=C(CSc3nc(=O)c(O)nn3C)CS[C@H]12)c1csc(N)n1 [Ceftriaxone Sodium Trihydrate] | 0.792
17 | CO[C@@H]1[C@@H](O[C@@H]2O[C@H](C)[C@@H](O[C@H]3C[C@@](C)(O)[C@@H](OC(=O)CC(C)C)[C@H](C)O3)[C@H](N(C)C)[C@H]2O)[C@@H](CC=O)C[C@@H](C)[C@@H](O)/C=C/C=C/C[C@@H](C)OC(=O)C[C@H]1OC(C)=O [Josamycin] | 1.01
18 | OCCN1CCN(CCCN2c3ccccc3Sc3ccc(Cl)cc32)CC1 [Perphenazine] | 2.4
19 | CS(=O)(=O)c1cccc(C[C@H](NC(=O)c2c(Cl)cc3c(c2Cl)CCN(C(=O)c2ccc4ccoc4c2)C3)C(=O)O)c1 [Lifitegrast] | 0.431
20 | N#CC(=C(/N)Sc1ccccc1N)/C(C#N)=C(\N)Sc1ccccc1N | 1.81

Row | SMILES | Euclidean distance
21 | CNCc1cc(-c2ccccc2F)n(S(=O)(=O)c2cccnc2)c1 [Vonoprazan Fumarate (TAK-438)] | 0.474
22 | CCN1CCN(Cc2ccc(Nc3ncc(F)c(-c4cc(F)c5nc(C)n(C(C)C)c5c4)n3)nc2)CC1 [Abemaciclib] | 3.81
23 | Nc1nc2[nH]cnc2c(=S)[nH]1 [Thioguanine] | 3.13
24 | CCC(=O)c1c(O)cc(O)cc1O [Flopropione] | 0.447
25 | C[C@]12CCC(=O)C=C1CC[C@@H]1[C@@H]2[C@@H](O)C[C@@]2(C)[C@H]1CC[C@]2(O)C(=O)CO [Hydrocortisone] | 0.62
26 | C[C@H](CS)C(=O)N1CCC[C@H]1C(=O)O [Captopril] | 2.08
27 | FCOC(C(F)(F)F)C(F)(F)F [Sevoflurane] | 0.827
28 | O=NN(CCCl)C(=O)NC1CCCCC1 [Lomustine] | 0.457
29 | CC(C)[C@H]1CC[C@H](C(=O)N[C@H](Cc2ccccc2)C(=O)O)CC1 [Nateglinide] | 0.589
30 | Cc1ccc(/C(=C\CN2CCCC2)c2cccc(/C=C/C(=O)O)n2)cc1 [Acrivastine] | 0.729
31 | COCCCN1CCC(NC(=O)c2cc(Cl)c(N)c3c2OCC3)CC1 [Prucalopride Succinate] | 0.733
32 | CN(C)Cc1c(C(=O)NCCOc2ccc(C(=O)NO)cc2)oc2ccccc12 | 4.14
33 | Oc1c(Br)cc(Br)c2cccnc12 [Broxyquinoline] | 0.735
34 | O=C(O)c1cc(=O)c2ccccc2o1 [Chromocarb] | 0.887
35 | O=C1N=C(O)NC1(c1ccccc1)c1ccccc1 [Phenytoin sodium] | 0.937
36 | Cc1c(Cn2c(C)nc3c(C(=O)O)cc(N4CCOCC4)cc32)cccc1C(F)(F)F | 0.982
37 | CCn1cc(C(=O)O)c(=O)c2cc(F)c(N3CCN(C)CC3)cc21 [Pefloxacin Mesylate Dihydrate] | 0.635
38 | CCC(=O)O[C@@H](O[P@](=O)(CCCCc1ccccc1)CC(=O)N1C[C@H](C2CCCCC2)C[C@H]1C(=O)O)C(C)C [Fosinopril Sodium] | 0.444
39 | CCCC(=O)Nc1ccc(OCC(O)CNC(C)C)c(C(C)=O)c1 (stereo not given) [Acebutolol HCl] | 0.817
40 | Cc1c(-c2ccc(O)cc2)n(Cc2ccc(OCCN3CCCCCC3)cc2)c2ccc(O)cc12 [Bazedoxifene HCl] | 4.62
